Reference: PubChem BioAssay (NCATS)
Records with an inconclusive call do not appear. Unmarked numbers belong to inactive results. The source made the active and inactive calls. Calls follow the shape of the dose curve; as a rule, active = well fitted inhibition curve with a large enough effect; inconclusive = small, poorly fitted or top-dose-only effect; inactive = flat fitted curve, though single readings scatter. Where a SMILES comes first, the peptide text is derived from it. Bridges are numbered along the chain shown (N, C = ends). [ ]: non-standard residue; d: D form. The star is where a group is joined. ξ: configuration not given here. d(aThr) = C[C@@H](O)[C@@H](N)C(=O)O; ξThr(3R) = C[C@@H](O)C(N)C(=O)O; pGlu = O=C1CC[C@@H](C(=O)O)N1; X3 = CC[C@@H](C)CCCCC(=O)*; dDab = NCC[C@@H](N)C(=O)O

What follows are compounds tested against Voltage-gated inwardly rectifying potassium channel KCNH2 (Homo sapiens) (UniProt Q12809) (assay: qHTS Assay for Small Molecule Inhibitors of the Human hERG Channel Activity (AID 588834;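 also: lower thallium flux fluorescence means stronger hERG block; nearly all actives have a fitted effect of over 50% in size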; as to activity change, negative = inhibition: top concentration of the series differs between compounds)). Settings: U2OS BacMam hERG, FluxOR thallium flux fluorescence; series mostly up to 46.1 µM; activity change, negative = inhibition: at the top concentration.
Chain of Voltage-gated inwardly rectifying potassium channel KCNH2 (Homo sapiens) (Q12809 whole entry, looked up): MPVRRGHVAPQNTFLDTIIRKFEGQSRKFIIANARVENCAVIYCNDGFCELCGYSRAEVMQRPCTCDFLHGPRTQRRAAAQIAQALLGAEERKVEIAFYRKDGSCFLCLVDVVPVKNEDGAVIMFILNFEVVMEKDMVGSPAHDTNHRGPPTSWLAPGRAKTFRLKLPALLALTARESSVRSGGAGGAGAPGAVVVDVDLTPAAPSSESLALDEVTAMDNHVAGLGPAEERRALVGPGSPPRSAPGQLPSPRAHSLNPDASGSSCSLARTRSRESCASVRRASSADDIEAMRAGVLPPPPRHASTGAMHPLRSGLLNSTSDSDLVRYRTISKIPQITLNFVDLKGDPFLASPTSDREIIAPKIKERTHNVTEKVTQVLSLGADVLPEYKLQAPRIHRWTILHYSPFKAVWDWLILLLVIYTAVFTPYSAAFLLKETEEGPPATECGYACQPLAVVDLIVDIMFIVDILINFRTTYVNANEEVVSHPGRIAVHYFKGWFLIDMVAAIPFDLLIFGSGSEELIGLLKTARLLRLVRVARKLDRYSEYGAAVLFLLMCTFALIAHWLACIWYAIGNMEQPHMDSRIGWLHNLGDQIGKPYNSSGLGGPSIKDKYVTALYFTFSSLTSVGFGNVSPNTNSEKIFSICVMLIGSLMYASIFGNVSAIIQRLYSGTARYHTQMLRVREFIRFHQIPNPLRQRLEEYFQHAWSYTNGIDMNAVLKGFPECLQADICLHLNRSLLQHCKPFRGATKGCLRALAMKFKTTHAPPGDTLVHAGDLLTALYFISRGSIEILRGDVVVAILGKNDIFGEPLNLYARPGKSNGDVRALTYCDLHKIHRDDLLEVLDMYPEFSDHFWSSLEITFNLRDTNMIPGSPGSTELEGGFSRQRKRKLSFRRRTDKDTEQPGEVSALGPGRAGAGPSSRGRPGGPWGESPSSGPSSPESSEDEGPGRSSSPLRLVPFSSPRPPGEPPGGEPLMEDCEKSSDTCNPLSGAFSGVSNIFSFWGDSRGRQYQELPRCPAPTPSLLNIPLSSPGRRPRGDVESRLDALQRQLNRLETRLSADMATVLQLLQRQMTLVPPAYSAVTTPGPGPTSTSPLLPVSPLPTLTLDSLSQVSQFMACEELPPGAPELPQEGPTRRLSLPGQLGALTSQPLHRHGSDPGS
In short: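 Thallium-flux (FluxOR) read-out on FDSS: fluorescence read 10 s before and 2 min after stimulation buffer. hERG-BacMam-transduced U2OS cells, compound exposure about 10 min. AC50 by standard Hill equation.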
% is scaled to controls: 0 for no effect and ±100 for the full control effect; potency is read from the fitted curve at half-maximal effect.

Row | Structure (SMILES) | activity change, negative = inhibition | Potency
1 | COc1ccc(C(=O)/C(Br)=C\C(=O)O)cc1 | 0.875% | –
2 | CC1(C)C(\C=C/C=C\C=C/C=C2/N(CCCCS(=O)(=O)O)c3ccc4ccccc4c3C2(C)C)=[N+](CCCCS(=O)(=O)[O-])c2ccc3ccccc3c21 | 0.325% | –
3 | CCc1cn([C@H]2C[C@H](O)[C@@H](CO)O2)c(=O)[nH]c1=O | 3.36% | –
4 | CCCC1C(=O)N2C(N(C)C)=Nc3ccc(C)cc3N2C1=O (configuration not stated) | -2.03% [at 20.6 µM] | –
5 | CCC(Oc1ccccc1)C(=O)N[C@@H]1C(=O)N2[C@@H]1SC(C)(C)[C@@H]2C(=O)O (some centres not stated) | 13.4% | –
6 | C[N@+]12CCCC[C@@H]1CCC(=C(c1cccs1)c1cccs1)C2 | – | 2240 nM (active)
7 | CC(=O)N[C@@H]([C@@H](O)[C@H](O)[C@H](O)CO)[C@@H](O)CC(=O)C(=O)O | 17.7% | –
8 | C[C@H]1[C@@H](OC(=O)CCC(=O)O)O[C@@H]2OC3(C)CC[C@H]4[C@H](C)CC[C@@H]1[C@@]24OO3 | 3.74% | –
9 | NC(N)=NCC1COC2(CCCCC2)O1 (configuration not stated) | -3.48% [at 20.6 µM] | –
10 | C[C@@H]1C/C=C/C=C/C=C/C=C/[C@H](O[C@@H]2O[C@H](C)[C@@H](O)[C@H](N)[C@@H]2O)C[C@@H]2O[C@](O)(C[C@@H](O)C[C@H]3O[C@@H]3/C=C/C(=O)O1)C[C@H](O)[C@H]2C(=O)O | -11.6% | –
11 | Nc1nc(/C(=C/CC(=O)O)C(=O)N[C@@H]2C(=O)N3C(C(=O)O)=CCS[C@H]23)cs1 | -3.49% | –
12 | CC(C)[C@@H]1CC[C@@H](C)C[C@H]1OC(=O)c1ccccc1O | 5.36% | –
13 | CC[C@@H](C(=O)[C@@H](C)[C@@H](O)[C@H](C)[C@@H]1O[C@@H]([C@@H](CC)C(=O)O)CC[C@@H]1C)[C@H]1O[C@]2(C=C[C@@H](O)[C@]3(CC[C@@](C)([C@H]4CC[C@](O)(CC)[C@H](C)O4)O3)O2)[C@H](C)C[C@@H]1C | 22.7% | –
14 | C[C@@H]1C[C@H]2[C@@H]3C[C@H](F)C4=CC(=O)C=C[C@]4(C)[C@@]3(Cl)[C@@H](O)C[C@]2(C)[C@H]1C(=O)COC(=O)C(C)(C)C | -2.65% | –
15 | CC[C@H](CC[C@@H](C)[C@H]1CC[C@H]2[C@@H]3CC=C4C[C@@H](O)CC[C@]4(C)[C@H]3CC[C@]12C)C(C)C | -0.0834% | –
16 | CC[C@@H](C)CCCCC(=O)N[C@H](CCN)C(=O)N[C@@H](C(=O)N[C@H](CCN)C(=O)N[C@@H]1CCNC(=O)C([C@@H](C)O)NC(=O)[C@@H](CCN)NC(=O)[C@@H](CCN)NC(=O)[C@@H](CC(C)C)NC(=O)[C@@H](Cc2ccccc2)NC(=O)[C@@H](CCN)NC1=O)[C@@H](C)O (stereo partly drawn) (X3-[dDab][d(aThr)][dDab][dDab][dDab][dF][dL][dDab][dDab][ξThr(3R)]; lactam 4-C) | 2.11% | –
17 | C[C@@H](O)[C@H]1C(=O)N2C(C(=O)[O-])=C(SC3Cn4cnc[n+]4C3)[C@H](C)[C@H]12 (some centres not stated) | 7.8% | –
18 | C=Cc1c(C)c2cc3nc(cc4[nH]c(cc5nc(cc1[nH]2)C(C)=C5CCC(=O)OC)c(CCC(=O)O)c4C)[C@@]1(C)C3=CC=C(C(=O)OC)[C@H]1C(=O)OC | 1.17% | –
19 | NC(=O)c1cc[n+](CC2=C(C(=O)O)N3C(=O)[C@@H](NC(=O)C(c4ccccc4)S(=O)(=O)[O-])[C@H]3SC2)cc1 (some centres not stated) | 4.95% [at 20.6 µM] | –

Row | Structure (SMILES) | activity change, negative = inhibition | Potency
20 | CC(C)(C)NCC(O)c1ccc(O)c(CO)n1 (configuration not stated) | -25.2% | –
21 | C=C1CC[C@H](O)CC1=C/C=C1\CCC[C@]2(C)[C@@H]([C@H](C)CCCC(C)(C)O)CC[C@@H]12 | -4.45% | –
22 | CC[C@H](C)[C@H](NC(=O)[C@H](Cc1ccccc1)NC(=O)[C@H](C)NC(=O)[C@H](CC(=O)O)NC(=O)[C@H](CCCCN)NC(=O)[C@H](CO)NC(=O)[C@@H]1CCCN1C(=O)[C@@H]1CCC(=O)N1)C(=O)NCC(=O)N[C@@H](CC(C)C)C(=O)N[C@@H](CCSC)C(N)=O ([pGlu]PSKDAFIGLM-NH2) | 4.37% | –
23 | CC(C)(C)NCC(O)CSc1nc(-c2ccc(C(N)=O)s2)cs1 (configuration not stated) | -10% | –
24 | CC1(C)[C@H]2CC[C@]1(C)[C@H](O)C2 | 29% | –
25 | O=C1C2CC3CC1CC(O)(C3)C2 | 4.5% | –
26 | CN[C@@H]1[C@@H](O)[C@@H](O[C@@H]2[C@@H](O)[C@H](OC3OC(CN)=CCC3N)[C@@H](N)C[C@H]2N)OC[C@]1(C)O (some centres not stated) | 4.76% [at 20.6 µM] | –
27 | CCN(CC)C(=S)S | 13% | –
28 | CC(=O)[C@@]1(O)CC[C@H]2[C@@H]3C=C(Cl)C4=CC(=O)[C@@H]5C[C@@H]5[C@]4(C)[C@H]3CC[C@@]21C | 3.34% | –
29 | NC[C@@H]1O[C@H](O[C@H]2[C@@H](O)[C@H](O[C@@H]3[C@@H](O)[C@H](N)C[C@H](N)[C@H]3O[C@H]3O[C@H](CO)[C@@H](O)[C@H](O)[C@H]3N)O[C@@H]2CO)[C@H](N)[C@@H](O)[C@@H]1O | -7.02% | –
30 | CN[C@@H]1[C@@H](O[C@H]2O[C@H](CO)[C@@H](N)[C@H](O)[C@H]2O)O[C@H]2C[C@@H](N)[C@@H](O[C@H]3[C@H](O)[C@@H](O)[C@H](N)C[C@@H]3N)O[C@@H]2[C@@H]1O | 2.33% [at 20.6 µM] | –
31 | CC[C@H]1NC(=O)[C@@H](NC(=O)c2ncccc2O)[C@@H](C)OC(=O)[C@H](c2ccccc2)NC(=O)[C@@H]2CC(=O)CCN2C(=O)[C@H](Cc2ccccc2)N(C)C(=O)[C@@H]2CCCN2C1=O | 30.7% | –
32 | NC[C@H]1O[C@H](O[C@H]2[C@H](O)[C@@H](O[C@H]3O[C@H](CO)[C@@H](O)[C@H](N)[C@H]3O)[C@H](N)C[C@@H]2N)[C@H](O)[C@@H](O)[C@@H]1O | 10.2% [at 20.6 µM] | –
33 | CC[C@@H](C)[C@H](N)C(=O)O | 17.3% | –
34 | CO/N=C(\C(=O)N[C@@H]1C(=O)N2C(C(=O)O)=CCS[C@H]12)c1csc(N)n1 | 9.15% | –
35 | CCCC(=O)Nc1c(I)cc(I)c(CC(CC)C(=O)O)c1I (configuration not stated) | 16.9% | –
36 | OC[C@H]1O[C@@H](O[C@H]2[C@H](O)[C@@H](O)[C@H](O)O[C@@H]2CO)[C@H](O)[C@@H](O)[C@@H]1O | 18.8% | –
37 | CC1=CC(=C(c2ccc(N)cc2)c2ccc(N)cc2)C=CC1=N | -27.1% | –
